Compound activity: PubChem BioAssay, National Center for Advancing Translational Sciences (NCATS)
Only some compounds are listed: those with a hit (about 7% of all), similar ones and a draw of the others.
PI5P4K alpha inh – qHTS for Inhibitors of phosphatidylinositol 5-phosphate 4-kinase (PI5P4K); Phosphatidylinositol 5-phosphate 4-kinase type-2 alpha (Homo sapiens), P48426; PI5P4Kalpha enzyme, ADP-Glo luminescence, 60 min; hits give low values; max response, %; actives 1.2% (n = 330,000); AID 652105, 2013; active = max response of -50% or lower; inconclusive = between -30% and -50%; inactive = -30% or higher; note: value at the top dose of about 77 µM
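Compounds were pin-transferred onto PI5P4Kalpha and substrate in HEPES pH 7.4 buffer with EGTA, CHAPS and 5% DMSO. ATP (5 microM final) started the reaction, which ran 60 minutes at room temperature before ADP-Glo detection.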
GCN5L2 inh – qHTS Assay for Inhibitors of GCN5L2 | GCN5L2 HAT assay, ThioGlo1 CoA-SH fluorescence | Potency, µM (highest dose often 58.9 µM), actives largely listed as inhibitors | actives 0.21% (n = 390,000) | AID 504327, 2011
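GCN5L2 (20 nM) in 50mM HEPES pH 7.5, 0.1mM EDTA, 0.01% Tween-20 preincubated 15 min with compounds at room temperature. Reaction started with H3(1-25) 75uM, acetyl-CoA 70uM, ThioGlo1 50uM; CoA-thiol fluorescence (Ex340/Em540) read at 0 and 20 min.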
PLK1 PBD inh – qHTS for Inhibitors of PLK1-PDB (polo-like kinase 1 - polo-box domain): Primary Screen; Serine/threonine-protein kinase PLK1 (Homo sapiens), P53350; Plk1 PBD binding of FITC phosphopeptide, fluorescence polarization; Potency, µM, most hits filed as inhibitors; actives 2.8% (n = 360,000); AID 720504, 2013; note: series mostly up to about 57 µM; nearly all actives have a fitted effect of over 65% in size
Target sequence (P53350 whole entry, looked up, the tested form may be a part): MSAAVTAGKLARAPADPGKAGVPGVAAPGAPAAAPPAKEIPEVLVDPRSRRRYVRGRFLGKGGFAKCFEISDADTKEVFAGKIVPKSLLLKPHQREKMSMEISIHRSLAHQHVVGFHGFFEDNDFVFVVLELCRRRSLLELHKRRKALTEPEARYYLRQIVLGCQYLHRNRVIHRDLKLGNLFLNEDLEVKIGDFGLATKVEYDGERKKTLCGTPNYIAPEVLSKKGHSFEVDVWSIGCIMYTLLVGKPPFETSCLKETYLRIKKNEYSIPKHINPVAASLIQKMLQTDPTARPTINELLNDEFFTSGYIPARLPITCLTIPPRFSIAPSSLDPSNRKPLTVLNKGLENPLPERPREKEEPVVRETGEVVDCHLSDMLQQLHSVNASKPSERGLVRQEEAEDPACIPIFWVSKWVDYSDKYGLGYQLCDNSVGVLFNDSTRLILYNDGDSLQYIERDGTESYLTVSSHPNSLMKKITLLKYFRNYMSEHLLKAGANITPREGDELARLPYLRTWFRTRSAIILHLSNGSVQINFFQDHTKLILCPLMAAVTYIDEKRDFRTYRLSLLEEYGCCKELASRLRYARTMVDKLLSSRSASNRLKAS
HP1b binding inh – HTS for Inhibitors of HP1-beta Chromodomain Interactions with Methylated Histone Tails. Potency, µM (series often up to 114 µM), most hits filed as inhibitors. actives 0.56% (n = 390,000). AlphaScreen HP1-beta / biotin-H3K9me3 peptide binding. AID 540317, 2011; note: nearly all actives have a fitted effect of over 70% in size
Target sequence (P83916 whole entry, looked up): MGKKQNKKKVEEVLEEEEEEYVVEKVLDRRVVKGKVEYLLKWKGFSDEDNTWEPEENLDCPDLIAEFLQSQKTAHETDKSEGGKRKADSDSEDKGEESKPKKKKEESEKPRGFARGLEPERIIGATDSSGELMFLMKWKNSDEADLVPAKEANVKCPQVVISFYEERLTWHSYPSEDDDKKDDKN
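AlphaScreen: HP1-beta (50 nM) preformed 30 min with biotin-H3(1-18)K9me3 peptide (50 nM) in PBS pH 7.4, 0.01% Tween-20. Compound added for 30 min at RT, then streptavidin donor/nickel chelate acceptor beads (10 ug/mL) for 30 min.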
JMJD2A Tudor – qHTS Assay for Inhibitors of JMJD2A-Tudor Domain. actives 4.4% (n = 390,000). AlphaScreen JMJD2A-Tudor / H3K4me3 peptide binding. Lysine-specific demethylase 4A (Homo sapiens), O75164. Potency, µM (series often up to 114 µM), usual class: inhibitors; note: nearly all actives have a fitted effect of over 50% in size
BAZ2B block – qHTS Assay for Inhibitors of BAZ2B; AlphaScreen BAZ2B-H3K14Ac peptide displacement; Potency, µM (top dose mostly 114 µM), most hits filed as inhibitors; actives 4.4% (n = 360,000); note: nearly all actives have a fitted effect of over 60% in size
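Protein-peptide AlphaScreen: BAZ2B 50 nM, b-H3K14Ac 50 nM, 1x PBS pH 7.4 + 0.01% Tween-20. Preincubation 30 min RT; cpd 30 min RT (top 110 uM); beads 20 min RT, light-protected.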
Each line names hits and unclear results; the compound was inactive in the other large screens. Unless noted, calls come from the whole dose curve; as a rule, active = well fitted curve in the direction sought with a large enough effect; inconclusive = small, poorly fitted or top-dose-only effect, or another doubt; inactive = no such curve, though single readings can be large; an effect the other way counts as inactive or inconclusive.

CCOCCCN1C(=O)C(O)=C(C(C)=O)C1c1cccs1 (stereo unspecified)	JMJD2A Tudor 89µM (no result: GCN5L2 inh, BAZ2B block)
CCOc1ccc(CN2CCN(C(=O)c3ccccc3)CC2)cc1	PLK1 PBD inh inconclusive, HP1b binding inh inconclusive, BAZ2B block inconclusive
Cc1cccnc1NC(=O)c1ccc(Br)o1	none
O=C(NCc1ccco1)C1c2ccccc2Oc2ccccc21	JMJD2A Tudor 50µM
O=C(OCC(=O)N1CCCCC1)c1ccc2ccccc2n1	none (no result: BAZ2B block)
O=C(Nc1ccccc1N1CCOCC1)[C@@H]1O[C@H](CO)[C@H](O)[C@H](O)[C@H]1O	none (no result: GCN5L2 inh, HP1b binding inh, JMJD2A Tudor, BAZ2B block)
CCNC(=S)NNC(=S)NCc1ccccc1	JMJD2A Tudor 1.26µM
CCCC(=O)OC/C(O)=C(\C#N)c1nc2ccccc2[nH]1	none
C#CCOc1c(Br)cc(C2C(C(=O)OC)=C(C)NC3=C2C(=O)c2ccccc23)cc1OCC (stereo unspecified)	HP1b binding inh inconclusive, JMJD2A Tudor 11µM, BAZ2B block inconclusive (no result: PI5P4K alpha inh, PLK1 PBD inh)
CCOc1ccc(CN2CCSCC2)cc1	HP1b binding inh inconclusive, JMJD2A Tudor 3.55µM, BAZ2B block inconclusive
Cc1cc(SCC(=O)N/N=C/c2ccc(O)c(O)c2O)c(C)cc1Br	PI5P4K alpha inh -86.9, PLK1 PBD inh 5.97µM, HP1b binding inh inconclusive, JMJD2A Tudor 50.1µM
CCN(C(=O)CSc1nnc(C)c(=O)[nH]1)c1cccc2ccccc12	none (no result: BAZ2B block)
CCCn1c(=O)c(C(=O)NCCc2ccccc2)c(O)c2ccccc21	none
CC(C)Cc1csc(=S)[nH]1	PLK1 PBD inh inconclusive, JMJD2A Tudor 4µM (no result: GCN5L2 inh, BAZ2B block)
COc1ccc(NCC(=O)Nc2ccc(Br)cc2F)c(OC)c1	HP1b binding inh inconclusive, JMJD2A Tudor 56.2µM, BAZ2B block 39.8µM
CCOc1ncccc1C(=O)OCC(=O)NC(=O)c1ccccc1	none
O=C(CCCCC(=O)NCc1cccs1)NCc1cccs1	none
CCNc1nc2c(c(=O)n(C)c(=O)n2C)n1CCCc1ccccc1	PI5P4K alpha inh inconclusive, PLK1 PBD inh 3.4µM, JMJD2A Tudor inconclusive
CCOC(=O)c1c(N2C(=O)Nc3ccccc3N2O)n[nH]c1-c1cccc(OC)c1	PI5P4K alpha inh -52
CN(C(=O)CSc1nnc(CNC(=O)c2ccccc2)o1)c1ccccc1	none
Cc1cc(=O)[nH]c(=O)n1Cc1ccccc1	PI5P4K alpha inh -84 (no result: BAZ2B block)
O=C1NC(=O)C2(N1)C(=O)c1cccc3cccc2c13 (stereo unspecified)	PLK1 PBD inh 11µM (no result: GCN5L2 inh, HP1b binding inh, JMJD2A Tudor, BAZ2B block)
CCOC(=O)N1CCN(c2c(F)cc3[nH]c(=S)[nH]c3c2Br)CC1	none (no result: PI5P4K alpha inh)
Cc1ccc(CC(=O)Nc2ccc(C(=O)N3CCCCC3)cc2)cc1	none
CCOc1ccc(-c2cc(OC(=O)c3ccccc3)c3c(C)oc(C)c3c(=O)c2)cc1	JMJD2A Tudor inconclusive, BAZ2B block 35µM (no result: PI5P4K alpha inh, PLK1 PBD inh)
O=C(NCc1cccs1)c1ccc(CSc2nc3ccncc3n2Cc2ccccc2F)cc1	none (no result: PI5P4K alpha inh, PLK1 PBD inh)
CC(=O)c1ccc(OCc2cn(CC(=O)c3ccc(O)cc3)nn2)cc1	JMJD2A Tudor inconclusive (no result: GCN5L2 inh, BAZ2B block)
CC(C)=CCN1CCN(Cc2c(C)nn(C)c2Cl)CC1CCO (stereo unspecified)	none
COc1ccc(NC(=O)CN(C)CC(=O)Nc2cccc(C(C)=O)c2)cc1	HP1b binding inh inconclusive, JMJD2A Tudor 10µM, BAZ2B block 35µM
Cc1ccc2c(c1)N(C(=O)NCc1ccccc1)CCO2	none (no result: PI5P4K alpha inh, PLK1 PBD inh)
Cc1cc(C)c(C2=CC(=O)C[C@H](c3ccc4c(c3)OCO4)C2)c(C)c1	none
CCOC(=O)CNC(=O)CSc1nc(-c2ccccc2)ns1	PI5P4K alpha inh inconclusive, PLK1 PBD inh 13.4µM
CCCCC#Cc1nc(NC)c2ncn([C@@H]3O[C@@H](CO)[C@H](O)[C@H]3O)c2n1	none (no result: PI5P4K alpha inh, PLK1 PBD inh, HP1b binding inh, JMJD2A Tudor, BAZ2B block)
CCSc1nnc(NC(=O)CSc2nccn2-c2cc(C)cc(C)c2)s1	BAZ2B block inconclusive
C=CCn1c(COc2ccc(Cl)cc2)nnc1SCc1ccc(C#N)cc1	PI5P4K alpha inh -80, JMJD2A Tudor inconclusive
O=C(CN1C(=O)C2C3CC(C(Br)C3Br)C2C1=O)Nc1ccc(C(=O)O)cc1 (stereo unspecified)	none
CC(=O)Nc1ccc(S(=O)(=O)N2CCN(C(C)CCc3ccccc3)CC2)cc1 (stereo unspecified)	HP1b binding inh inconclusive, JMJD2A Tudor 1µM, BAZ2B block 50µM
Clc1ccccc1CN1CCN(/N=C/C=C\c2ccco2)CC1	HP1b binding inh 44.7µM, JMJD2A Tudor inconclusive, BAZ2B block 39.8µM
CN1CCCC1(C)C(=O)NCc1ccc(F)cc1Cl (stereo unspecified)	none (no result: GCN5L2 inh, HP1b binding inh, JMJD2A Tudor, BAZ2B block)
c1ccc(COc2ccc(OCCN3CCCC3)cc2)cc1	JMJD2A Tudor inconclusive
COCCc1ncc(CN2CCC(C(=O)Nc3cccc(-c4cscn4)c3)CC2)cn1	PLK1 PBD inh 19µM, JMJD2A Tudor inconclusive
Cc1cc(NC(=O)CSc2nnc(-c3ccccc3)n2Cc2ccco2)no1	none
Cc1ccc(NC(=O)c2ccc(CNc3c(N4CCC(C)CC4)c(=O)c3=O)cc2)cc1	none
CCOC(=O)CSC1=NC(=O)/C(=C\c2ccc(Cl)cc2)S1	PI5P4K alpha inh inconclusive, PLK1 PBD inh 0.84µM, JMJD2A Tudor inconclusive
CC(=O)N1CCc2cc(S(=O)(=O)NC(CC(C)C)C(=O)Nc3cc(C)cc(C)c3)ccc21 (stereo unspecified)	none (no result: PI5P4K alpha inh, PLK1 PBD inh, BAZ2B block)
